In ChEMBL document CHEMBL1157539, “Thousands of chemical starting points for antimalarial lead identification” (Nature, 2010) one finds Inhibition data, which are given here for 40 compounds.

The structures appear in SMILES notation.

The first experiment concerns Plasmodium falciparum. Briefly: GSK_TCMDC: Inhibition of Plasmodium falciparum Dd2 in whole red blood cells, using parasite LDH activity as an index of growth. Test compounds present at 2uM. Format: functional.
The Inhibition is the relative decrease from the control value, in per cent. A high value points to a strong effect. In turn, `O=C(Nc1cc(Cl)ccc1O)c1cc(-c2ccccc2O)no1` registered an Inhibition of 79%.

`Cl.O=C(/C=C/c1ccc(Cl)c(Cl)c1)N1CCC(CCN2CCC(c3c[nH]c4cnccc34)CC2)CC1` had an Inhibition of 100%.

`CCc1ccc(C2CCN(CCCCNC(=O)c3ccc(-c4ccc(C#N)cc4)cc3)CC2)c(OCCO)c1.Cl`: the Inhibition was determined as 61%.

`Br.COc1ccc2c(c1)CCCC2C(C)NCC(O)c1cccc(C(F)(F)F)c1` (stereo not given) showed an Inhibition of 99%.

As to `COc1cccc(CCc2ccc(O)c3c2C[C@H]2C[C@H]4[C@H](N(C)C)C(O)=C(C(N)=O)C(=O)[C@@]4(O)C(O)=C2C3=O)c1.Cl`, the Inhibition worked out at 67%.

In turn, `O=C(N[C@@H](CC1CCCCC1)C(=O)NCCc1ccc(Cl)c(Cl)c1)c1ccc(O)c(-c2ccc(Cl)c(Cl)c2)c1` came in with an Inhibition of 99%.

In turn, `CO/C(=C\C=C\c1cc2cc(Cl)c(Cl)cc2[nH]1)C(=O)NCCCN1CCN(C2CCCCC2)CC1` registered an Inhibition of 97%.

Turning to `Cc1cc(N)c2cc(NC(=O)/C=C/c3ccccc3)ccc2n1`, the Inhibition worked out at 68%.

Turning to `Fc1ccc(Nc2ccnc3cc(-c4cccc(CN5CCCCC5)c4)ccc23)c(Cl)c1`, the Inhibition came out at 58%.

In turn, `CCN1CCN(Cc2c(O)ccc3c(=O)c(Oc4cc(C)cc(C)c4)c(C(F)(F)F)oc23)CC1` came in with an Inhibition of 90%.

In turn, `CN(c1ccccc1)S(=O)(=O)c1cccc(NC(=O)c2ccc(-n3ccnc3)c([N+](=O)[O-])c2)c1` displayed an Inhibition of 0%.

As to `N[C@@H](Cc1cc(I)c(Oc2ccc(O)c(Cl)c2)c(I)c1)C(=O)O`, the Inhibition turned out to be 0%.

`COc1ccc(-n2ccnc2SCC(=O)Nc2cccc(C(F)(F)F)c2)c(OC)c1` came in with an Inhibition of 88%.

`Cc1[nH]c(C)c(-c2ccc(-c3ccccc3Cl)nc2)c(=O)c1Br` returned an Inhibition of 96%.

`CCOc1ccc(C(=O)Nc2nonc2-c2ccc(OC)c(OC)c2)cc1`: the Inhibition was found to be 42%.

As for `CCCc1cnc2nc(N)nc(N)c2c1C`, the Inhibition is 3%.

`O=C(NCC1CCC1)c1cnc(Nc2cccc(Cl)c2)nc1N1CCC1`: the Inhibition is 75%.

In turn, `CC1CN(C(=O)c2sc3ccccc3c2Cl)CC(C)O1` (stereo not given) returned an Inhibition of 98%.

In turn, `C=CCNS(=O)(=O)c1ccc(NC(=O)C(C)Oc2ccc([N+](=O)[O-])cc2)cc1` (stereo not given) showed an Inhibition of 100%.

`COc1cc2nc(N3CCC(CNC(=O)/C=C/c4ccccc4F)CC3)nc(N)c2cc1OC.Cl` came in with an Inhibition of 88%.

In turn, `COc1c(C2CCN(CCCCNC(=O)c3ccc(-c4ccc(C#N)cc4)nc3)CC2)ccc2c1CCCC2` gave an Inhibition of 67%.

In turn, `CC(C)CC(C)NC(=O)C1Cc2c([nH]c3ccc(F)cc23)C2(CCN(Cc3ccccc3)CC2)N1` (stereo not given) yielded an Inhibition of 49%.

In the case of `CC(C)c1ccc(S(=O)(=O)Nc2cccc(CCN3CCC(N4CCCCC4)CC3)c2)cc1`, the Inhibition was found to be 35%.

With `Cl.O=C(Nc1ccc2c(c1)CCNCC2)c1ccc(-c2ccc(Cl)cc2)cc1`, the Inhibition is 38%.

Consider `CS(=O)(=O)c1ccc(CNCc2cccc(-c3cccc(-c4nc5ccccc5[nH]4)c3)c2)cc1.O=C(O)C(F)(F)F`, for which the Inhibition is given as 47%.

In turn, `Fc1ccc2[nH]c(-c3cccc(-c4cccc(CNCCc5ccncc5)c4)c3)nc2c1.O=C(O)C(F)(F)F` showed an Inhibition of 88%.

In turn, `CN(CCN)Cc1cccc(-c2cccc(-c3nc4cc(F)ccc4[nH]3)c2)c1.O=C(O)C(F)(F)F` displayed an Inhibition of 19%.

The compound `COC(=O)Nc1ccc(-c2ccc(C(=O)NC3CCN(C[C@H](O)c4ccnc5ccc(OC)cc45)CC3)cc2)c(C)c1` displayed an Inhibition of 97%.

In turn, `CC(C)N1CCN(c2ccc(OCCCCN3CCN(c4cccc(Cl)c4Cl)CC3)cc2Cl)CC1.Cl` had an Inhibition of 34%.

`Cc1cc(NCCCCCCCCNc2cc(C)nc3ccccc23)c2ccccc2n1.Cl` showed an Inhibition of 0%.

Regarding `O=C(Nc1ccc(CCNCc2ccccc2)cc1)Nc1ccc(OC(F)(F)F)cc1.O=C(O)C(F)(F)F`, the Inhibition is given as 22%.

`O=C(/C=C/c1ccc(Cl)c(Cl)c1)NCCCCCCN1CCN(C(=O)Nc2ccc(Cl)c(C(F)(F)F)c2)CC1`: the Inhibition is listed as 43%.

Regarding `CN(C)C(=O)n1cnc(S(=O)(=O)N(C)c2ccc(Cl)cc2)n1.Cl`, the Inhibition worked out at 80%.

Turning to `O=C(NCc1ccc(Cl)c(Cl)c1)c1ccc(C2CCCN(Cc3ccc4[nH]cnc4c3)C2)cc1` (stereo not given), the Inhibition came out at 83%.

`CCCCC(CC)CN1C(=O)C(c2ccccc2)(c2ccccc2)N=C1N.O=CO` (stereo not given) came in with an Inhibition of 98%.

Compound `Cl.OC(c1ccccc1)C1CN(CCC2CC3CCC2C3)CCC1(O)c1ccccc1` (stereo not given) registered an Inhibition of 99%.

For `CCN(CC)/C(=N\CCCCCC/N=C(\NC(=N)c1ccc(Cl)cc1)N(CC)CC)NC(=N)c1ccc(Cl)cc1`, the Inhibition was determined as 99%.

`Cc1cccc2nc(-c3ccc(-c4cccc(NC(=O)Nc5ccccc5)c4)cc3)[nH]c12` registered an Inhibition of 14%.

For the compound `CC(O)C1CCCCN1C(=O)c1cccc(-c2cccc(-c3nc4cc(C(F)(F)F)ccc4[nH]3)c2)c1` (stereo not given), the Inhibition is given as 100%.

As to `O=C(O)C(F)(F)F.c1cc(CNCCc2ccncc2)cc(-c2csc(-c3nc4ccccc4[nH]3)c2)c1`, the Inhibition is 99%.

For a further experiment, the system named is HepG2. Kind of experiment: GSK_TCMDC: Percent inhibition of human HepG2 cell line. Test compounds present at 10uM. Format: functional.
For the compound `O=C(Nc1cc(Cl)ccc1O)c1cc(-c2ccccc2O)no1`, the Inhibition came to 0%.

For `Cl.O=C(/C=C/c1ccc(Cl)c(Cl)c1)N1CCC(CCN2CCC(c3c[nH]c4cnccc34)CC2)CC1`, the Inhibition is on record as 93%.

`CCc1ccc(C2CCN(CCCCNC(=O)c3ccc(-c4ccc(C#N)cc4)cc3)CC2)c(OCCO)c1.Cl` had an Inhibition of 24%.

`Br.COc1ccc2c(c1)CCCC2C(C)NCC(O)c1cccc(C(F)(F)F)c1` (stereo not given) gave an Inhibition of 3%.

Take `COc1cccc(CCc2ccc(O)c3c2C[C@H]2C[C@H]4[C@H](N(C)C)C(O)=C(C(N)=O)C(=O)[C@@]4(O)C(O)=C2C3=O)c1.Cl`: the Inhibition is 43%.

In turn, `O=C(N[C@@H](CC1CCCCC1)C(=O)NCCc1ccc(Cl)c(Cl)c1)c1ccc(O)c(-c2ccc(Cl)c(Cl)c2)c1` displayed an Inhibition of 0%.

As to `CO/C(=C\C=C\c1cc2cc(Cl)c(Cl)cc2[nH]1)C(=O)NCCCN1CCN(C2CCCCC2)CC1`, the Inhibition came out at 60%.

On to `Cc1cc(N)c2cc(NC(=O)/C=C/c3ccccc3)ccc2n1`, for which the Inhibition is reported as 20%.

Compound `Fc1ccc(Nc2ccnc3cc(-c4cccc(CN5CCCCC5)c4)ccc23)c(Cl)c1` came in with an Inhibition of 3%.

On to `CCN1CCN(Cc2c(O)ccc3c(=O)c(Oc4cc(C)cc(C)c4)c(C(F)(F)F)oc23)CC1`, for which the Inhibition is 6%.

In turn, `CN(c1ccccc1)S(=O)(=O)c1cccc(NC(=O)c2ccc(-n3ccnc3)c([N+](=O)[O-])c2)c1` had an Inhibition of 19%.

`N[C@@H](Cc1cc(I)c(Oc2ccc(O)c(Cl)c2)c(I)c1)C(=O)O` showed an Inhibition of 0%.

Compound `COc1ccc(-n2ccnc2SCC(=O)Nc2cccc(C(F)(F)F)c2)c(OC)c1` registered an Inhibition of 0%.

`Cc1[nH]c(C)c(-c2ccc(-c3ccccc3Cl)nc2)c(=O)c1Br`: the Inhibition worked out at 0%.

Compound `CCOc1ccc(C(=O)Nc2nonc2-c2ccc(OC)c(OC)c2)cc1` had an Inhibition of 7%.

The compound `CCCc1cnc2nc(N)nc(N)c2c1C` showed an Inhibition of 68%.

`O=C(NCC1CCC1)c1cnc(Nc2cccc(Cl)c2)nc1N1CCC1`: the Inhibition was 21%.

`CC1CN(C(=O)c2sc3ccccc3c2Cl)CC(C)O1` (stereo not given) displayed an Inhibition of 0%.

In turn, `C=CCNS(=O)(=O)c1ccc(NC(=O)C(C)Oc2ccc([N+](=O)[O-])cc2)cc1` (stereo not given) had an Inhibition of 14%.

`COc1cc2nc(N3CCC(CNC(=O)/C=C/c4ccccc4F)CC3)nc(N)c2cc1OC.Cl`: the Inhibition stood at 0%.

`COc1c(C2CCN(CCCCNC(=O)c3ccc(-c4ccc(C#N)cc4)nc3)CC2)ccc2c1CCCC2` displayed an Inhibition of 54%.

`CC(C)CC(C)NC(=O)C1Cc2c([nH]c3ccc(F)cc23)C2(CCN(Cc3ccccc3)CC2)N1` (stereo not given) yielded an Inhibition of 18%.

`CC(C)c1ccc(S(=O)(=O)Nc2cccc(CCN3CCC(N4CCCCC4)CC3)c2)cc1` showed an Inhibition of 37%.

In the case of `Cl.O=C(Nc1ccc2c(c1)CCNCC2)c1ccc(-c2ccc(Cl)cc2)cc1`, the Inhibition is reported as 71%.

Turning to `CS(=O)(=O)c1ccc(CNCc2cccc(-c3cccc(-c4nc5ccccc5[nH]4)c3)c2)cc1.O=C(O)C(F)(F)F`, the Inhibition is 3%.

Compound `Fc1ccc2[nH]c(-c3cccc(-c4cccc(CNCCc5ccncc5)c4)c3)nc2c1.O=C(O)C(F)(F)F` yielded an Inhibition of 22%.

In turn, `CN(CCN)Cc1cccc(-c2cccc(-c3nc4cc(F)ccc4[nH]3)c2)c1.O=C(O)C(F)(F)F` yielded an Inhibition of 20%.

The compound `COC(=O)Nc1ccc(-c2ccc(C(=O)NC3CCN(C[C@H](O)c4ccnc5ccc(OC)cc45)CC3)cc2)c(C)c1` registered an Inhibition of 32%.

`CC(C)N1CCN(c2ccc(OCCCCN3CCN(c4cccc(Cl)c4Cl)CC3)cc2Cl)CC1.Cl`: the Inhibition is given as 63%.

As to `Cc1cc(NCCCCCCCCNc2cc(C)nc3ccccc23)c2ccccc2n1.Cl`, the Inhibition is 59%.

Compound `O=C(Nc1ccc(CCNCc2ccccc2)cc1)Nc1ccc(OC(F)(F)F)cc1.O=C(O)C(F)(F)F` returned an Inhibition of 0%.

In turn, `O=C(/C=C/c1ccc(Cl)c(Cl)c1)NCCCCCCN1CCN(C(=O)Nc2ccc(Cl)c(C(F)(F)F)c2)CC1` yielded an Inhibition of 47%.

For `CN(C)C(=O)n1cnc(S(=O)(=O)N(C)c2ccc(Cl)cc2)n1.Cl`, the Inhibition is 7%.

For `O=C(NCc1ccc(Cl)c(Cl)c1)c1ccc(C2CCCN(Cc3ccc4[nH]cnc4c3)C2)cc1` (stereo not given), the Inhibition is 9%.

Take `CCCCC(CC)CN1C(=O)C(c2ccccc2)(c2ccccc2)N=C1N.O=CO` (stereo not given): the Inhibition was 32%.

On to `Cl.OC(c1ccccc1)C1CN(CCC2CC3CCC2C3)CCC1(O)c1ccccc1` (stereo not given), for which the Inhibition is given as 0%.

As for `CCN(CC)/C(=N\CCCCCC/N=C(\NC(=N)c1ccc(Cl)cc1)N(CC)CC)NC(=N)c1ccc(Cl)cc1`, the Inhibition stood at 1%.

`Cc1cccc2nc(-c3ccc(-c4cccc(NC(=O)Nc5ccccc5)c4)cc3)[nH]c12` yielded an Inhibition of 18%.

As for `CC(O)C1CCCCN1C(=O)c1cccc(-c2cccc(-c3nc4cc(C(F)(F)F)ccc4[nH]3)c2)c1` (stereo not given), the Inhibition is on record as 32%.

`O=C(O)C(F)(F)F.c1cc(CNCCc2ccncc2)cc(-c2csc(-c3nc4ccccc4[nH]3)c2)c1` gave an Inhibition of 16%.
